HSF1 inhib: HSF1 inhibition. NIH3T3-HGL HSE-luciferase, MG132-induced, luminescence 8 h; stronger effect = lower value. activity change, negative = inhibition, % at 7.5 µM (by protocol). 300,000 compounds, 0.77% hits. AID 2098;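 active = more than half of replicate wells show activity change below -50%, luminescence cut by over half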;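 also: luciferase reports HSF-1 transcriptional activity via heat shock element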
HSF1 activator: increases HSF-1 driven luciferase reporter signal. NIH3T3-HGL HSF-1 luciferase reporter, MG132, 8 h; 100% = twice DMSO control signal. activation, % at 9 µM. 300,000 compounds, 1.7% hits. AID 504408;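 active = mean replicate activation of at least 50% with a set share of replicates each reaching 50%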
NPR1 activator: GC-A (human) enzyme activation. P16066. HEK293 GC-A cells, cGMP TR-FRET, EC30 ANP; 0% at EC30 ANP, 100% saturating ANP. activation, % at 10 µM. 370,000 compounds, 0.14% hits; in the data active = activation above about 40%
Target sequence (P16066 whole entry, looked up): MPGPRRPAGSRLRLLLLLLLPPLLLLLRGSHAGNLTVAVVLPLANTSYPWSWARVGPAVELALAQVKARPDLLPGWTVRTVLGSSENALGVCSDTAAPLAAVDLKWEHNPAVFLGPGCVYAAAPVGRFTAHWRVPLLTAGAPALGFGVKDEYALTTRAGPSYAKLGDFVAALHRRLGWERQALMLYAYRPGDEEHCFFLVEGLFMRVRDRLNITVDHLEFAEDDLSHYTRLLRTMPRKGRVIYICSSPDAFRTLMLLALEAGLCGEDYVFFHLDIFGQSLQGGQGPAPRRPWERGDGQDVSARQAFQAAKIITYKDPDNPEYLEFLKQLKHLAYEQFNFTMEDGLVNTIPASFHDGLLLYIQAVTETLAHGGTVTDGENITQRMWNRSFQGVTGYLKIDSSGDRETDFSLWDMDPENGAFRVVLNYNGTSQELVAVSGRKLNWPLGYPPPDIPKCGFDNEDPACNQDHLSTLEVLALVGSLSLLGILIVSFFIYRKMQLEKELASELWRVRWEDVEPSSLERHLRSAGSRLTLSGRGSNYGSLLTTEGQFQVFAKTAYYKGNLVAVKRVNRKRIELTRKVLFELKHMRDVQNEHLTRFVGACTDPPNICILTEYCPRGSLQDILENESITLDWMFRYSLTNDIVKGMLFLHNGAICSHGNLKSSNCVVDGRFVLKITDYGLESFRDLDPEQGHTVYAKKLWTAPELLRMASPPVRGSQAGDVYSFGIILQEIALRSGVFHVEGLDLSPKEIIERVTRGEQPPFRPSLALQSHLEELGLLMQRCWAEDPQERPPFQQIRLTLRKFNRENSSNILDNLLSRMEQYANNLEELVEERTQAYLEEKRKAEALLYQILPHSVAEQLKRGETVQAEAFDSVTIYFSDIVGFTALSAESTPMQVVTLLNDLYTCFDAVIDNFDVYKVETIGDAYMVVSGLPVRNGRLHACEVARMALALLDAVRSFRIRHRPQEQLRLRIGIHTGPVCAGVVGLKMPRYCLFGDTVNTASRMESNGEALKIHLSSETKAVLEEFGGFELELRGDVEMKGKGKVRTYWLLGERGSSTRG
aDG glyco up: increases alpha dystroglycan glycosylation; Pro5-aDG cells, alpha-DG glycosylation AlphaScreen (IIH6); 0% Pro5, 100% B10-LARGE cell signal; activation, % at 10 µM; 360,000 compounds, 0.22% hits;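 active = activation of at least 8% versus controls, or a plate z-score of at least 8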;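 also: Pro5 are CHO cells carrying HIG-tagged alpha-DG that lacks glycosylation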
Dyrk1A ADPGlo: inhibitors of rat Dyrk1A kinase; inhibition, % at 12.5 µM; 310,000 compounds, 0.43% hits; AID 504441; ADP-Glo luminescence, NFATc1 peptide; in the data active = inhibition above about 50%
NPR2 activator: GC-B (human) receptor activation | HEK293-GC-B cells, CNP EC30, cGMP TR-FRET; 0% at EC30 CNP, 100% saturating CNP | activation, % at 10 µM | 370,000 compounds, 0.11% hits | AID 1920062;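 active = activation at 10 µM reaching about 35% in either raw or pattern-adjusted values, limit read from the data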
Of the large screens only hits and unclear results are named; the others gave an inactive call. In the library only some 2.5% were active in any assay of this set; here they are far more common.

Cc1nc([N+](=O)[O-])c(Br)n1CC(=O)c1ccc2ccccc2c1	HSF1 activator 159 (no result: NPR1 activator, NPR2 activator)
CCOC(=O)[C@]12CCC=C1N(CCC1=CCCCC1)C(=O)[C@H](CC(=O)NCCCOC)C2	none (no result: HSF1 inhib, HSF1 activator, Dyrk1A ADPGlo)
CC(C)(C)c1ccc(C(=O)Nc2ccc([N+](=O)[O-])cn2)cc1	HSF1 activator 54
Cc1ccc(C(=O)CCS(=O)(=O)c2ccc(Cl)cc2)cc1	NPR1 activator 52
COC(=O)c1ccc(NC(=O)CSc2nnc(-c3ccccc3)n2C)cc1	HSF1 inhib -67
COc1cccc(-n2nc(C#N)c(Cl)cc2=O)c1	HSF1 activator 225
CCc1nnc(NC(=O)c2cccc(S(=O)(=O)N3CCCCC3)c2)s1	HSF1 inhib -56.3
CCN(CCCNC(=O)C1CCC(=O)N1Cc1ccc(C)cc1)c1cccc(C)c1 (stereo unspecified)	HSF1 activator 85
CCOc1ccc(NC(=O)C2CC(=O)N3CCCN=C3S2)cc1 (stereo unspecified)	HSF1 activator 54
Cn1c(/C=C/c2ccccc2)nc2ccccc21	none
CC(C)(C)c1ccc(-c2nnc(N)s2)cc1	none
CC(=O)N1CCC(=NNC(=O)c2cccs2)CC1	HSF1 activator 55
CCOc1cc(C(=O)NCc2ccncc2)cc(OCC)c1OCC	none
COC(=O)c1ccc(/C=C/c2nc3ccccc3c(=O)[nH]2)cc1	HSF1 activator 62
Cc1ccc(-c2nn(C)c(=O)c3ccccc23)cc1S(=O)(=O)NCCN(C)C	HSF1 inhib -61
COc1ccc(C(=O)Nc2ccc3ccccc3c2)cc1OC	HSF1 activator 64
CC(C)CNC(C)C(=O)Nc1ccc(S(N)(=O)=O)cc1 (stereo unspecified)	none
Cc1ccc(C(=O)Nc2ccc(N3CCN(S(C)(=O)=O)CC3)cc2)cc1C	none
Cc1ccccc1CSCc1nc(N)nc(Nc2ccccc2C)n1	none
CCOc1ccc(N2C(=O)CC(Sc3nnnn3-c3ccccc3)C2=O)cc1 (stereo unspecified)	HSF1 activator inconclusive
O=S(=O)(N1CCCCC1)N1CCN(CC(O)COc2ccc3cc(Br)ccc3c2)CC1 (stereo unspecified)	none
CCc1nc(SCC(=O)Nc2cccc3ccccc23)[nH]c(=O)c1C	none
CC(C)CC(=O)Nc1ccc2c(c1)oc1ccccc12	HSF1 activator 62
O=C(COC(=O)c1ccccc1-n1cnnn1)c1ccc(F)cc1	HSF1 inhib -53
COc1ccccc1/C=C1/SC(=S)N(C(C)C(=O)NC2C=CS(=O)(=O)C2)C1=O (stereo unspecified)	HSF1 activator 64 (no result: Dyrk1A ADPGlo)
Cc1ccccc1N1CC(C(=O)N2CC(C)CC(C)C2)CC1=O (stereo unspecified)	none
CCC(C)NC(=O)CO/N=C/c1ccc(C(=O)OC)cc1 (stereo unspecified)	none
Fc1ccc(C2NC(=S)NC3=C2N2CCC3CC2)cc1 (stereo unspecified)	HSF1 activator 53
Clc1ccc(SCc2csc(N3CCOCC3)n2)cc1	HSF1 activator 72
C=CCCC1CN(Cc2ccc(OC)cc2)S(=O)(=O)c2c(Oc3ccc(F)cc3OC)cccc2O1 (stereo unspecified)	none (no result: HSF1 inhib, HSF1 activator, aDG glyco up, Dyrk1A ADPGlo)
Cc1ccc(S(=O)(=O)CC(CN2CCCCC2)N2CCCCC2)cc1 (stereo unspecified)	none
COC(=O)c1ccc(C(=O)OC)c(NC(=O)CN2CCCCC2)c1	none
Brc1c(CSc2nc3ccccc3s2)nc2ncccn12	HSF1 activator 66
O=c1c2ccccc2c(C=Nc2ccc(O)cc2)c(O)n1Cc1ccccc1	HSF1 activator 79
S=C(NCc1ccco1)NCc1ccco1	none (no result: HSF1 inhib, HSF1 activator)
COc1ccc(-c2cc(-c3ccccc3O)[nH]n2)cc1OC	HSF1 activator 106
CCOC(=O)Cc1nnc2c(Nc3ccccc3F)nc3nonc3n12	HSF1 inhib -74
O=C(CCN1N=C(c2ccccc2)CCC1=O)NCCCN1CCOCC1	none
COc1ccc(C2C(C(=O)c3ccccc3)N3c4ccccc4C=CC3C2[N+](=O)[O-])cc1 (stereo unspecified)	none (no result: HSF1 inhib, HSF1 activator)
COc1ccc(C2=NN(C)C(=NCc3ccccc3)SC2)cc1	HSF1 activator 53
CN(C)C(=O)COC(=O)c1ccccc1Nc1ccc(SC(F)F)cc1	NPR1 activator 42

From PubChem BioAssay
